CHX counter: counter-screen hit for Shiga toxin inhibitors, cycloheximide; cell reporter, cycloheximide protein synthesis inhibition counterscreen; max response, %; 300,000 compounds, 12% hits; AID 2314; in the data active = max response mostly above about 13%, no sharp cut-off; inactive = mostly below about 14%; note: read at 38.3 µM for the half of the compounds with a filed dose; 0% is about no effect
Shiga inhibitor: blocks Shiga toxin action in Vero cells | Vero cells, Shiga toxin protein synthesis inhibition reporter | inhibition, % at 38.7 µM | 290,000 compounds, 9.2% hits; in the data active = inhibition mostly above about 28%, no sharp cut-off; inactive = mostly below about 43%; note: 0% is about no effect
Pf growth 96h: P. falciparum growth inhibition at 96 hours | P. falciparum luciferase reporter growth, 96 h | Potency, µM (doses to about 28.7 µM), for the others: at the top dose activity change, negative = inhibition, actives largely listed as inhibitors | 320,000 compounds, 6.9% hits | AID 504834; note: potency is the fitted concentration of half-maximal effect; % is set by controls: 0 for no effect and ±100 for the full control effect
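Plates of compound plus infected erythrocytes (2% hematocrit, 0.05% parasitemia final) incubate 96 hours, 37 C, 5% CO2. Detection reagent added; reduced luminescence from the parasites' luciferase reporter flags inhibition.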
AMA1 RON2 block: disrupts binding of P. falciparum AMA1 to RON2; AlphaScreen AMA1-biotinylated RON2 peptide binding; Potency, µM (titrated, usually from 58.2 µM), without a hit: top-dose activity change, negative = inhibition, usual class: inhibitors; 360,000 compounds, 0.2% hits; AID 720542;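 note: potency is the fitted concentration of half-maximal effect; 0% = vehicle wells and -100% = peptide control; nearly all actives have a fitted effect of over 45% in size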
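AMA1 (3D7) with his tag at 25 nM final met compounds first, then biotinylated RON2 peptide at 25 nM; detection used donor plus acceptor beads, 10 µg/mL apiece, read by AlphaScreen after 30 min at room temperature.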
Pf growth 48h: inhibits P. falciparum growth in the first generation, 48 h; P. falciparum luciferase growth in erythrocytes, 48 h; Potency, µM (doses to about 28.7 µM), for inactives: top-dose activity change, negative = inhibition, most hits filed as inhibitors; 310,000 compounds, 5.9% hits; AID 504832; note: potency is the fitted concentration of half-maximal effect; % is set by controls: 0 for no effect and ±100 for the full control effect
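Parasite viability was followed by luminescence of a genomically integrated firefly luciferase. Cultures held 0.1% parasitemia at 2% hematocrit (final), incubated under 5% CO2 at 37 C.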
HCV inh: inhibitors of hepatitis C virus infection; Huh7.5.1 HCVcc-Cre infection, luciferase reporter, 44 h; Potency, µM (series often up to 41.8 µM), for inactives: top-dose activity change, negative = inhibition, hits mostly inhibitors; 340,000 compounds, 3.4% hits; note: potency is the fitted concentration of half-maximal effect; % is set by controls: 0 for no effect and ±100 for the full control effect
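Compounds are dispensed onto cells plated 4 h earlier at 1,000 per well, with HCVcc-Cre virus (about 0.5 moi) added next. Following 44 h of culture, luminescent signal is measured for 15 sec after 15 min with substrate at room temperature.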
Numbers without * were called inactive; i = inactive; ? = inconclusive; . = no result shown; [ ] = dose if it differs, or a comment. An excerpt weighted towards active compounds, which were near 21% of everything screened. Unless noted, calls come from the whole dose curve; as a rule, active = well fitted curve in the direction sought with a large enough effect; inconclusive = small, poorly fitted or top-dose-only effect, or another doubt; inactive = no such curve, though single readings can be large; an effect the other way counts as inactive or inconclusive.

SMILES	CHX counter	Shiga inhibitor	Pf growth 96h	AMA1 RON2 block	Pf growth 48h	HCV inh
Nc1nonc1NC(=O)CSc1nc2ccccc2s1	17.5	11.8	10.4µM*	0.4%	19.1%	17.9%
C/C(=C/c1ccccc1)C(=O)N1CCN(c2ccc(F)cc2)CC1	-1.6	-2.6	0.0%	-4.2%	-15.4%	-1.0%
CCOC(=O)C1CCN(C(=O)COC(=O)c2cccc(NS(=O)(=O)c3ccccc3)c2)CC1	.	.	.	6.3%	.	?
Cc1ccc(C)c(NC(=O)c2cc(-c3ccccc3O)n[nH]2)c1	28.9*	58.6*	?	63.5%	?	-29.6%
O=C(CSc1nc2cc(C(F)(F)F)ccc2n1Cc1ccccc1)NC1CCS(=O)(=O)C1 (stereo not drawn)	-3.2	-1.5	11.7µM*	5.7%[2.32 µM]	?	0.9%
C=CCSc1nnc(Cc2c(C)[nH]c3ccccc23)o1	0.5	2.6	8.28µM*	-0.2%	3.8%	?
COc1ccccc1N1CCN(C(=O)CCCn2nc(C)c([N+](=O)[O-])c2C)CC1	0.6	-6.8	10.4µM*	-7.4%	4.7%	-0.5%
CCN(CC)c1ccc(/C=N/N2C(=O)c3ccccc3C2=O)cc1	7.2	23.9	-2.4%	8.7%	1.9%	2.7%
COc1ccc2nc(NC(=O)CSc3nnnn3C)sc2c1	28.3*	45.8*	-21.3%	0.0%	18.6%	4.3%
CCc1ccc(C(=O)COC(=O)C2CCN(c3ccc(C(F)(F)F)cn3)CC2)cc1	.	.	-0.4%	9.7%	6.6%	-2.4%
COc1ccc(OC)c(NC(=O)Nc2nnc(COCCO)s2)c1	.	.	.	-3.3%	.	.
O=C(CN(Cc1ccco1)C(=O)CCC(=O)Nc1ccccn1)NCc1ccccc1	-6.2	-13.8	1.3%	16.4%	0.7%	0.1%
O=C(NCCOc1ccccc1Cl)C(=O)NCCOc1ccccc1Cl	-4.0	-4.0	2.94µM*	-3.4%	-2.9%[5.75 µM]	-1.9%
CC1CCCN(Cc2c(O)ccc3c(=O)c(-c4ccc(Cl)cc4)coc23)C1 (stereo not drawn)	-1.4	-1.8	-10.1%	2.9%	1.04µM*	-11.1%
Cc1ccc([C@H]2C[C@H](O)[C@@H](n3cc(C4CC4)nn3)CN2C(=O)c2cccs2)cc1	.	.	.	0.0%	.	.
CCOC(=O)CSc1nc2c(sc(=S)n2-c2ccccc2OC)c(=O)n1Cc1ccco1	-1.8	-2.5	8.7%	-24.4%	?	2.82µM*
CCCCCCN(C(=O)CCCCCN1C(=O)NC(c2ccc([N+](=O)[O-])cc2)C(C(=O)OCc2ccccc2)=C1C)C(C(=O)NCCCC)C1CCCCC1 (stereo not drawn)	.	.	.	0.8%	.	14.5%
COc1ccc(-n2c(SCC(=O)Nc3ccc(C(N)=O)cc3)nc3c([nH]c4ccccc43)c2=O)cc1OC	0.9	-11.0	11.7µM*	-0.5%	?	11.2µM*
CCCCOc1ccccc1C1NC(=O)NC(C)=C1C(=O)OCc1ccco1 (stereo not drawn)	5.0	9.1	?	-0.7%	9.28µM*	-18.8%
O=c1[nH]c(CS(=O)(=O)c2ccccc2)nc2ccccc12	-2.9	19.0	.	-0.8%	19.3%	0.0%
O=C(NC(c1ccc(Cl)cc1)c1ccsc1)C1CCN(Cc2ccc(Oc3ccccc3)cc2)CC1 (stereo not drawn)	.	.	.	-15.3%	.	.
N#Cc1ccc(-c2cccnc2)nc1SCC(=O)c1ccccc1	36.7*	82.2*	31.3%	8.1%	30.6%	-29.1%
O=C(Cc1ccc(F)cc1)Nc1nc(-c2ccc(F)c(F)c2)cs1	2.0	11.0	?	1.4%	4.8%	?
O=C(Cc1ccccc1F)Nc1cccc(S(=O)(=O)N2CCOCC2)c1	.	.	.	0.0%	.	-14.6%
O=C(C1CCN(S(=O)(=O)c2cccc3cccnc23)CC1)N1CCN(c2ccc(Cl)cc2)CC1	-5.8	-3.8	-25.3%	-5.3%	.	11.2µM*
SMILES	CHX counter	Shiga inhibitor	Pf growth 96h	AMA1 RON2 block	Pf growth 48h	HCV inh
CSc1cccc(NC(=O)c2cnccn2)c1	30.7*	39.4	.	3.8%	127.2%	-3.3%
CCCCCCCCCCOCC(O)CN (stereo not drawn)	.	.	12µM*	.	?	.
O=[N+]([O-])c1ccccc1S(=O)(=O)N1CCCc2ccccc21	30.4*	.	?	-10.5%	25.7%	-8.9%
CC(C)OCCCNC(=O)c1cc(-c2cccnc2)nc2ccccc12	-5.9	8.3	-4.2%	3.8%	-1.7%	-17.4%
COc1ccc(CSc2cccc3cccnc23)cc1[N+](=O)[O-]	14.0	48.5	6.57µM*	-12.5%	69.5%	-1.6%
O=C(NC1CCCCC1)c1cccc(NC(=O)c2ccccc2Cl)c1	.	.	.	10.0%	.	.
COc1ccc(N2C(=O)/C(=C\c3ccco3)N=C2SCC(=O)N(C(C)C)C(C)C)cc1Cl	10.1	1.8	?	0.2%	10.4µM*	-17.3%
Nc1ccc(-c2nc3ccc(N)cc3[nH]2)cc1	24.2*	40.3	?	?	240.3%	-29.7%
CCCc1cc(=O)oc2c(C)c(OC(C)C(=O)NCc3ccccn3)ccc12 (stereo not drawn)	-2.9	-2.8	-3.1%	6.0%	-3.4%	5.6%
CCOc1cc(C2NN=C(c3ccccc3)S2)ccc1OCc1ccccc1Cl (stereo not drawn)	45.3*	66.1*	144.4%	14.0%	136.9%	?
COc1ccc(/C=N/Nc2nc(-c3ccc(C)cc3)c(NC(C)=O)s2)cc1OC	33.6*	54.9*	1.17µM*	5.4%	1.17µM*	8.9%
CCCCNc1nccnc1-c1cccc(C=O)c1	.	.	.	-20.3%	.	.
COc1ccc(/C(N)=N/OC(=O)Cc2cccs2)cc1OC	27.4*	32.6*	-0.3%	7.3%	68.0%	?
Cc1ccc(F)cc1NCC(=O)Nc1ccc(Cl)cc1F	7.9	-1.5	-6.1%	6.4%	4.3%	?
CCOC(=O)C1(CC)Oc2ccccc2C(c2ccc(OC)cc2)=C1C(=O)OC (stereo not drawn)	0.8	i	.	-5.7%	.	-9.3%
Cc1nc(N)sc1C(=O)Nc1ccccc1	35.5*	67.8*	?	17.6%	119.9%	10.6%
COc1ccc(CNC(=O)CCCn2nc(C)c([N+](=O)[O-])c2C)cc1OC	47.1*	188.8*	172.8%	0.7%	-41.5%	-6.9%
Cc1noc(/C=C/c2cccs2)c1S(=O)(=O)N1CCC(C(=O)NCCCN2CCC(C)CC2)CC1	-5.7	-18.7	64.6%	-14.6%	-65.3%	11.2µM*
O=C(Nc1ccccc1)c1cn(CCBr)cn1	.	.	.	12.4%	.	9.4%
Cc1cnc(C(=O)Nc2ccc(S(=O)(=O)NCC(C)C)cc2)cn1	-3.9	22.5	9.28µM*	0.0%	?	-10.7%
COc1ccc(C(C)C)cc1S(=O)(=O)N1CCN(C)CC1	-5.0	-17.9	11.7µM*	0.3%	.	23.1%
Cc1ccc(CSCC(=O)Nc2ccccc2C(=O)O)cc1	35.6*	47.1*	2.08µM*	-1.6%	44.3%	12.5%
Cc1cc2[nH]c3ccccc3c2c(C)n1	35.7*	37.4*	2.08µM*	-5.7%	6.57µM*	?
Cc1nc2ccc(NC(=O)c3nn(CC(C)C)c(=O)c4ccccc34)cc2s1	9.5	1.6	-1.8%	-2.6%	3.7%	5.6%
CN(C)S(=O)(=O)c1cccc(COc2cccnc2[N+](=O)[O-])c1	-3.5	1.6	29.0%	6.4%	11.6%	-18.3%
